Reference: PubChem BioAssay
For some assays here: Entries with a potency or affinity are not part of this list. Calls of active or inactive are those of the source.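 How the source made its calls, unless noted: active means primary screen activator hit with a dose response curve and TRPC4 channel activation at any tested dose; inactive means no activation, no dose response, or not a primary hit.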

Columns and labels:
[1] = system: TRPC4 beta (transient receptor potential cation channel C4), mouse; assay: TRPC4 cation channel opening, retest – cell-based, Fluo4 calcium, HEK293 TRPC4beta/mu-opioid, duplicates, 10 µM, confirmation (AID 2426;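 active means fluorescence ratio normalized to control raised more than 50% in primary screen plus both repeat runs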); conditions: Fluo4 calcium fluorescence, at 10 µM; stronger effect = higher value
[2] = system: transient receptor potential cation channel C4 beta (TRPC4), mouse; assay: TRPC4 cation channel opening, second retest – cell-based, second round, Fluo4, HEK293 TRPC4beta/mu-opioid, 1 µM, confirmation (AID 2461;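 active means primary screen active and over 50% activation in each of two duplicate runs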); conditions: Fluo4 calcium fluorescence, at 1 µM; stronger effect = higher value
[3] = system: TRPC4 (transient receptor potential cation channel C4 beta), mouse; assay: potentiation of DAMGO EC20 TRPC4 response – cell-based, second round, Fluo-4, HEK293 TRPC4beta/mu-opioid, 1 µM, confirmation (AID 2554;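 active means primary screen hit whose fluorescence ratio, in both repeats, exceeds the weak agonist control mean by 3 SD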); conditions: DAMGO EC20, Fluo-4 calcium flux, at 1 µM; stronger effect = higher value
[4] = system: TRPC4 beta (transient receptor potential cation channel C4), mouse; assay: potentiation of DAMGO EC20 TRPC4 response – cell-based, Fluo-4, HEK293 TRPC4beta/mu-opioid, confirmation (AID 2555;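 active means primary screen hit whose calcium fluorescence ratio, in both repeats, exceeds the weak agonist control mean by 3 SD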); conditions: DAMGO EC20, Fluo-4 calcium flux, at 10 µM; stronger effect = higher value
[5] = biological target: Short transient receptor potential channel 4 (Mus musculus) (UniProt Q9QUQ5); assay: blockers of DAMGO-evoked TRPC4 calcium flux – cell-based, Fluo4, HEK293 TRPC4beta/mu-opioid, confirmation (AID 2636;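 active means calcium signal cut by more than 3 SD below the full-agonist control yet still positive, in both repeats and the earlier primary screen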); conditions: at 10 µM; stronger effect = higher value
Sequence of Short transient receptor potential channel 4 (Mus musculus) (Q9QUQ5 whole entry, looked up): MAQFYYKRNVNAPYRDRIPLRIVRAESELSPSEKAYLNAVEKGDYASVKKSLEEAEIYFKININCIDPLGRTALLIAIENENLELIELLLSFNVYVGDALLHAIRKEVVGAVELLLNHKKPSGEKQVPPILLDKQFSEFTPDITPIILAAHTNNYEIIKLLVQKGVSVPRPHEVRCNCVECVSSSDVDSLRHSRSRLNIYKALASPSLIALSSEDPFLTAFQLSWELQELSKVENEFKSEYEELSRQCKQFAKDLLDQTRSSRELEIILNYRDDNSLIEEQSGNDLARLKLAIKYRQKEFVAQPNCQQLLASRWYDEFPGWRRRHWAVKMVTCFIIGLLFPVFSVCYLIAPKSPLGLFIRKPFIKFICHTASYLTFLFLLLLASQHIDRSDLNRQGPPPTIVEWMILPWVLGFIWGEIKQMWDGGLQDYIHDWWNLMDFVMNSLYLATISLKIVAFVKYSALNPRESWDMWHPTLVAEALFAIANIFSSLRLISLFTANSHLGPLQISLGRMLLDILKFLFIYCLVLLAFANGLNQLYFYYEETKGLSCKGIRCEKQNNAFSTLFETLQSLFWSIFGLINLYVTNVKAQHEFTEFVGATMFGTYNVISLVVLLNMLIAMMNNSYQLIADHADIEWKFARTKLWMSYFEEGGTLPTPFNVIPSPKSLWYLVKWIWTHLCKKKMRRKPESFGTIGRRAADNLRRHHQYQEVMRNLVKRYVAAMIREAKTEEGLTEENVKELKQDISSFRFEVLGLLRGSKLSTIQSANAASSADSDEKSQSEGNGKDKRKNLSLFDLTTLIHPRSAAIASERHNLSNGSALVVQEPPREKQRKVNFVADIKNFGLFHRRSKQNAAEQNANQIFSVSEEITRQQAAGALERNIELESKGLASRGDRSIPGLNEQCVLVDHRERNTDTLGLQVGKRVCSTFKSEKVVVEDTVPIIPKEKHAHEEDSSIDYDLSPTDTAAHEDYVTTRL

[6] = biological target: Short transient receptor potential channel 4 (Mus musculus) (UniProt Q9QUQ5); assay: blockers of DAMGO-evoked TRPC4 calcium flux – cell-based, second round, Fluo4, HEK293 TRPC4beta/mu-opioid, 1 µM, confirmation (AID 2637;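 active means calcium signal ratio cut to more than 3 SD under the fully stimulated control mean yet still positive, in both repeats and the primary screen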;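 on inhibition: percent of integrated ratio relative to wells lacking test compound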); conditions: at 1 µM; stronger effect = higher value
[7] = biological target: Short transient receptor potential channel 4 (Mus musculus) (UniProt Q9QUQ5); assay: calcium entry via TRPC4 opening agents – cell-based, HEK293 TRPC4/mu-opioid, Fluo-4 calcium, dose response (AID 434937)
[8] = biological target: Short transient receptor potential channel 4 (Mus musculus) (UniProt Q9QUQ5); assay: potentiation of DAMGO-evoked TRPC4 calcium signal – cell-based, HEK293 TRPC4/mu-opioid, Fluo-4 calcium, EC20 DAMGO, dose response (AID 434941;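 active means earlier screen potentiator hit that boosts the TRPC4 ion channel at some dose, with a dose response; inactive means no potentiation, no dose response, or not a prior hit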;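 further: calcium entry triggered by an EC20 dose of DAMGO at the co-expressed mu-opioid receptor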)
[9] = biological target: Short transient receptor potential channel 6 (Mus musculus) (UniProt Q61143); assay: TRPC6 blockade by TRPC4 inhibitor hits – cell-based, HEK293, membrane potential dye, duplicate, selectivity assay for TRPC4 inhibitor project, confirmation (AID 434948;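 active means active in primary screen and both duplicates, each dropping signal beyond three positive-control SD with fluorescence still positive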); conditions: HEK293 TRPC6, membrane potential dye fluorescence, at 10 µM, stimulated with maximal-effect acetylcholine; stronger effect = higher value
Sequence of Short transient receptor potential channel 6 (Mus musculus) (Q61143 whole entry, looked up): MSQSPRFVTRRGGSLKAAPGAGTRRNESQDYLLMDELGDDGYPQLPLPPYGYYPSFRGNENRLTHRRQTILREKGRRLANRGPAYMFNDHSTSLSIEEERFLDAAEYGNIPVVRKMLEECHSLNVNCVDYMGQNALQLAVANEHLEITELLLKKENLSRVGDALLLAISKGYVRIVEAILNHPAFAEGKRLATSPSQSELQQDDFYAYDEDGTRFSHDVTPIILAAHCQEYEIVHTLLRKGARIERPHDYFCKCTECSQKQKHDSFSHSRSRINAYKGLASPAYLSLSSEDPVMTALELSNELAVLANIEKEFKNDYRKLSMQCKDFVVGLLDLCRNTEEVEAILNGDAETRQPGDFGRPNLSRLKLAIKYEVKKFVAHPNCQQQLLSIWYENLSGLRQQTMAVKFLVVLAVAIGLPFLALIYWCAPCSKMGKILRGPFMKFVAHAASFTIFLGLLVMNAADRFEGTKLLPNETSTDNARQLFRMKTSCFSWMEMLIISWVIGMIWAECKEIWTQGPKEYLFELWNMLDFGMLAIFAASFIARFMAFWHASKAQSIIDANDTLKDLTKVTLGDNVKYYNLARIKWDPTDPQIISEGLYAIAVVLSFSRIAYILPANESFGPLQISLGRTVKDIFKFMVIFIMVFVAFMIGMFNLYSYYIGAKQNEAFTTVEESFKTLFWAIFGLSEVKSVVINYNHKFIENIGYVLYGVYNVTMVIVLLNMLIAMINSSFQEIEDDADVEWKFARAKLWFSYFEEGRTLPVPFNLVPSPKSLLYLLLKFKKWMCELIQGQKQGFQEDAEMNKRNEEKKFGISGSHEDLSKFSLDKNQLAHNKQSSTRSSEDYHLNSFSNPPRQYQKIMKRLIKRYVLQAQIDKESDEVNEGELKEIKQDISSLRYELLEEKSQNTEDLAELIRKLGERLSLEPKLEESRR

[10] = biological target: Short transient receptor potential channel 6 (Mus musculus) (UniProt Q61143); assay: TRPC6 opening by TRPC4 activator hits – cell-based, HEK293, membrane potential dye, duplicate, selectivity assay for TRPC4 activator project, confirmation (AID 434950;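 active means membrane potential signal rise above negative control mean plus 3 SD in both duplicates, also active in the earlier TRPC4 screen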); conditions: HEK293 TRPC6, membrane potential fluorescence, at 10 µM; activation: stronger effect = higher value; outcome: activation
[11] = biological target: Short transient receptor potential channel 6 (Mus musculus) (UniProt Q61143); assay: positive modulators of mouse TRPC6 channel – HEK293 cells, membrane potential dye, duplicate, selectivity assay for TRPC4 potentiator project, confirmation (AID 434952;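 active means compound raising the membrane signal above positive-control mean plus 3 SD in both repeats, and a primary screen hit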); conditions: HEK293 TRPC6, membrane potential dye fluorescence, at 10 µM, maximal acetylcholine added after compound; stronger effect = higher value
[12] = biological target: Short transient receptor potential channel 4 (Mus musculus) (UniProt Q9QUQ5); assay: calcium flux activators in TRPC4/5HT1a cells, counter-screen for TRPC4 activator project, cell-based, second counter screen, HEK293 TRPC4/5HT1a, Fluo-4 (AID 434977;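 active means calcium signal rise above buffer-control mean plus 5 SD in both duplicates, and also a hit in the primary screen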); conditions: Fluo-4 calcium flux, at 10 µM; stronger effect = higher value
[13] = serotonin-gated TRPC4 signal block – cell-based, second counter screen, HEK293 TRPC4/5HT1a, Fluo-4, counter-screen for TRPC4 inhibitor project, confirmation (AID 434978;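 active means primary screen active whose calcium signal fell more than 3 SD beyond the full-serotonin control mean in both duplicate plates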;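 on outcome: serotonin given first at submaximal then at maximal dose after compound preincubation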); conditions: Fluo-4 calcium flux, at 10 µM, serotonin added to trigger calcium flux; stronger effect = higher value
[14] = system: TRPC4 (mouse), co-expressed with 5HT1a in HEK293; assay: enhancement of serotonin-evoked TRPC4 response – cell-based, second counter screen, HEK293 TRPC4/5HT1a, Fluo-4, counter-screen for TRPC4 potentiator project, confirmation (AID 434979;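 active means signal rise over 3 SD above mean of control wells given weak agonist, in both repeats and first screen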); conditions: Fluo-4 calcium flux, at 10 µM, serotonin added at its EC20 dose; stronger effect = higher value
[15] = nonspecific calcium rise without TRPC4 – cell-based, HEK293 mu-opioid receptor line, counter-screen for TRPC4 activator project, confirmation (AID 449723;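 active means hit in primary screen, with calcium signal over 5 SD above buffer well mean in both duplicates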;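 further: counter screen cells carry the mu-opioid receptor alone and lack TRPC4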); conditions: HEK293 mu-opioid cells, Fluo-4 calcium fluorescence, at 10 µM; stronger effect = higher value
[16] = nonspecific potentiation of DAMGO calcium response – cell-based, HEK293 mu-opioid receptor line, counter-screen for TRPC4 allosteric potentiator project, confirmation (AID 449724;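 active means calcium signal rise more than 3 SD above the low-dose agonist control mean, in both duplicate plates and the primary screen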); conditions: HEK293 mu-opioid receptor cells, Fluo-4 calcium flux, at 10 µM, compound added before EC20 DAMGO stimulus; stronger effect = higher value

Measured: inhibition

CCOCc1cn(CC(=O)c2ccc(Cl)cc2)c(C)nc1=N
active: [5] 97% | [6] 72% | [13] 13%
inactive: all other assays above

NC(=O)c1nsc(C(=O)N(Cc2ccccc2Cl)C(C(=O)NCC2CCCO2)c2ccc(O)cc2)c1N (centres undefined)
active: [5] 90% | [13] 28.6%
inactive: all other assays above

Cc1cc2cc(C#N)c(NCCNC(=S)NCCCN3CCOCC3)nc2cc1C
active: [5] 94% | [13] 26.6%
inactive: all other assays above

Cc1ccc(NC(=O)CN2CCc3ccccc3C2)cc1F
active: [5] 88%
inactive: all other assays above

N#Cc1cccc2c1-c1ccccc1/C2=N/NC(N)=O
active: [5] 86% | [6] 81% | [13] 19.9%
inactive: all other assays above

Cc1nc(Cl)c(Cl)n1CCOc1ccccc1
active: [5] 94% | [6] 46% | [13] 18.9%
inactive: all other assays above

O=C(Cc1cccc2ccccc12)Nc1ccc(Br)cc1C(=O)O
active: [5] 89% | [13] 28.9%
inactive: all other assays above

OCC1(CCCc2ccccc2)CCN(Cc2cc(F)ccc2F)CC1
active: [5] 92%
inactive: all other assays above

CCCCN(Cc1ccccc1)C(=O)C1CCN(Cc2sccc2C)CC1
active: [5] 90% | [6] 46% | [13] 32.5%
inactive: all other assays above

Nc1c2c(nc3c1CCCC3)CCCC2 (tested in a mixture with another compound)
active: [5] 94% | [6] 60% | [13] 18.3%
inactive: all other assays above

Cc1cccc(C)c1-n1cccc1/C=C1\SC(=S)N(c2cccc(C(=O)O)c2)C1=O
active: [5] 89% | [13] 23.2%
inactive: all other assays above

CC1CCCN(CCCN2C(=O)C3C(C(=O)Nc4ccc(Cl)cc4)C4C=CC3(O4)C2C(=O)NC2CCCCC2)C1 (centres undefined)
active: [5] 97% | [6] 63% | [13] 26.1%
inactive: all other assays above

Cc1cccc(Cn2c(C(C)(C)C)cc3cccnc32)c1
active: [5] 95% | [6] 72% | [9] 59.5% | [13] 19.4%
inactive: all other assays above

Cc1cccc(C)c1N1CCc2cn[nH]c21
active: [5] 84% | [13] 31.5%
inactive: all other assays above
